# Source: PubChem BioAssay
# Values joined by “and” are separate entries in the source; they are usually repeats but may differ in a detail not shown here. Equal values may be shown once.
# Experiment: sensitizers of A549 cells to miR-34 induction, primary screen, imaging, A549 dox-inducible miR-34, nuclei and caspase counts (AID 1347080); further: test concentration not given here
# Settings: A549 miR-34 inducible, Hoechst nuclei count, 48 h; measured here: total cells without miR-34 induction
row,SMILES,cell count
1,COC1C(OC(C)=O)CC(=O)OC(C)CC=CC=CC(O)C(C)CC(CC=O)C1OC1OC(C)C(OC2C[C@@](C)(OC(=O)CC(C)C)C(O)C(C)O2)C(N(C)C)C1O (stereo not given in full),9280
2,CCN1CCCC1CNC(=O)c1c(O)c(Cl)cc(Cl)c1OC (stereo not given),9480
3,CC1COc2c(C3(N)CC3)c(F)cc3c(=O)c(C(=O)O)cn1c23 (stereo not given),10300
4,CC1CC2C3CC(F)C4=CC(=O)C(Cl)=C[C@]4(C)[C@@]3(F)C(O)C[C@]2(C)[C@@]1(O)C(=O)CO (stereo not given in full),6930
5,CC1CCC2C(C)C(OC(=O)CCC(=O)O)OC3O[C@@]4(C)CCC1[C@]32OO4 (stereo not given in full),6810
6,COc1cc(CNC(=O)CCCCC=CC(C)C)ccc1O,10100
7,CC(C)(C)NC(=O)C1CCC2C3CCC4NC(=O)C=C[C@]4(C)C3CC[C@]12C (stereo not given in full),9430
8,CCCCC(=O)N(Cc1ccc(-c2ccccc2-c2nn[nH]n2)cc1)C(C(=O)O)C(C)C (stereo not given),10300
9,CC(=O)OC1CC2CCC3C(CC[C@@]4(C)C3CC([N+]3(C)CCCCC3)C4OC(C)=O)[C@@]2(C)CC1N1CCCCC1 (stereo not given in full),9800
10,C[C@]12CCC3c4ccc(O)cc4CCC3C1CCC2O (stereo not given in full),6160
11,CN1CCc2cc(Cl)c(O)cc2C(c2ccccc2)C1 (stereo not given),9300
12,CC1CC2C3CCC4=CC(=O)C=C[C@]4(C)[C@@]3(F)C(O)C[C@]2(C)C1C(=O)CO (stereo not given in full),8550
13,COc1cccc2c1C(=O)c1c(O)c3c(c(O)c1C2=O)C[C@@](O)(C(=O)CO)CC3OC1CC(N)C(O)C(C)O1 (stereo not given in full),2030 and 2320
14,OCC1OC(n2cnc3c(NC4CCCC4)nc(Cl)nc32)C(O)C1O (stereo not given),10800
15,CC=CC(=O)N(CC)c1ccccc1C,10100
16,CC1=C(C(=O)O)N2C(=O)C(NC(=O)C(N)c3ccccc3)C2SC1 (stereo not given),9590
17,CC(C)OC(=O)CCCC=CCC1C(O)CC(O)C1CCC(O)CCc1ccccc1 (stereo not given),9620
18,OCC1OC(n2cnc3c(NC4CCCC4O)ncnc32)C(O)C1O (stereo not given),10400
19,COc1cc(C=Cc2ccc(O)cc2)cc(OC)c1,7170
20,COc1ccc(CCCOc2cc(CCn3ccnc3)ccc2OC)cc1,2300

row,SMILES,cell count
1,NC(C(=O)NC1C(=O)N2C(C(=O)O)=C(Cl)CSC12)c1ccccc1 (stereo not given),6800
2,C[C@]12C=CC(=O)C=C1CCC1C2C(O)C[C@@]2(C)C1CC[C@]2(O)C(=O)COC(=O)CCC(=O)O (stereo not given in full),7850
3,CC#C[C@]1(O)CCC2C3CCC4=CC(=O)CCC4=C3C(c3ccc(N(C)C)cc3)C[C@@]21C (stereo not given in full),6670
4,COCc1c(C(C)C)nc(C(C)C)c(C=CC(O)CC(O)CC(=O)O)c1-c1ccc(F)cc1 (stereo not given),1140
5,COC(=O)C[C@](O)(CCCC(C)(C)O)C(=O)OC1C(OC)=C[C@]23CCCN2CCc2cc4c(cc2C13)OCO4 (stereo not given in full),1870
6,CCOC(=O)O[C@]1(C(=O)OCCl)CCC2C3CCC4=CC(=O)C=C[C@]4(C)C3C(O)C[C@@]21C (stereo not given in full),6360
7,Nc1ncnc2c1ncn2C1OC(CO)CC1O (stereo not given),9950
8,C=C1C(=CC=C2CCC[C@@]3(C)C2CCC3C(C)C=CC(O)C2CC2)CC(O)CC1O (stereo not given in full),9800
9,CC1CN(CCCn2c3ccccc3c3ccccc32)CC(C)N1 (stereo not given),8340
10,CC(C)(C)NC(=O)C1CC2CCCCC2CN1CC(O)C(Cc1ccccc1)NC(=O)C(CC(N)=O)NC(=O)c1ccc2ccccc2n1 (stereo not given),4350
11,O=C(OC1C(Oc2ccccc2COC(=O)C2(O)C=CCCC2=O)OC(CO)C(O)C1O)c1ccccc1 (stereo not given),1830
12,O=c1cnn(C2OC(CO)C(O)C2O)c(=O)[nH]1 (stereo not given),1060
13,O=C(OC1CC2CC3CC(C1)N2CC3=O)c1c[nH]c2ccccc12 (stereo not given),10300
14,COCC1=C(C(=O)OC(C)OC(=O)OC(C)C)N2C(=O)C(NC(=O)C(=NOC)c3csc(N)n3)C2SC1 (stereo not given),10400
15,C=CC1=C(C(=O)O)N2C(=O)C(NC(=O)C(=NO)c3csc(N)n3)C2SC1 (stereo not given),10300
16,CC(=O)[C@@]1(O)CCC2C3CC(C)C4=CC(=O)CC[C@]4(C)C3CC[C@@]21C (stereo not given in full),9450
17,C=CCc1ccccc1OCC(O)CN[C@]1(C)CCC[C@H](C(C)(C)NC(=O)CBr)C1 (stereo not given in full),86
18,CN(C)C1C(=O)C(C(=O)NCN2CCCC2)=C(O)[C@@]2(O)C(=O)C3=C(O)c4c(O)cccc4[C@@](C)(O)C3CC12 (stereo not given in full),8650
19,C[C@]12CC(O)C3C(CCC4=CC(=O)CC[C@@]43C)C1CCC2C(=O)CO (stereo not given in full),8240
20,C#C[C@]1(O)CCC2C3CCC4=CC(=O)CCC4C3CC[C@@]21CC (stereo not given in full),9390
